Results reported in the supplement of paper PMC8728848.
This excerpt belongs to a sample that is enriched for the strongest signals.

Legend:
Assay in all cases: glycan array binding signal (z-score within array); higher = stronger binding
Details in all cases: glycan notation: IUPAC condensed, linker removed
Fuc(a1-2)Gal = biological target: Fuc(a1-2)Gal
In short: (§1)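 Arrays were curated from the Consortium for Functional Glycomics database, 3228 in total, and kept only where the protein sequence was available. Binding is expressed as a within-array Z-score. This score was averaged across arrays of the same protein sequence at different concentrations or buffers and across linkers, and negative values can be read as non-binding.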

[1] = biological target: Fuc(a1-2)Gal(b1-4)GlcNAc(b1-3)Gal(b1-4)GlcNAc
In short: as §1

[2] = biological target: Fuc(a1-2)Gal(b1-4)GlcNAc(b1-3)[Fuc(a1-2)Gal(b1-4)GlcNAc(b1-6)]GalNAc
In short: as §1

[3] = biological target: Fuc(a1-2)[Gal(a1-3)]Gal(b1-3)GlcNAc(b1-3)GalNAc
In short: as §1

[4] = biological target: Fuc(a1-2)[Gal(a1-3)]Gal(b1-4)GlcNAc(b1-2)Man(a1-3)[Fuc(a1-2)[Gal(a1-3)]Gal(b1-4)GlcNAc(b1-2)Man(a1-6)]Man(b1-4)GlcNAc(b1-4)GlcNAc
In short: as §1

[5] = biological target: Fuc(a1-2)[Gal(a1-4)]Gal(b1-4)GlcNAc
In short: as §1

[6] = biological target: Fuc(a1-2)[GalNAc(a1-3)]Gal
In short: as §1

[7] = biological target: Fuc(a1-2)[GalNAc(a1-3)]Gal(b1-3)GlcNAc(b1-3)GalNAc
In short: as §1

[8] = biological target: Fuc(a1-2)[GalNAc(a1-3)]Gal(b1-4)GlcNAc(b1-3)Gal(b1-4)GlcNAc
In short: as §1

[9] = biological target: Fuc(a1-2)[GalNAc(a1-3)]Gal(b1-4)GlcNAc(b1-3)GalNAc
In short: as §1

Fuc(a1-3)GlcNAc = biological target: Fuc(a1-3)GlcNAc
In short: as §1

[10] = biological target: Fuc(a1-3)[Gal(b1-4)]GlcNAc(b1-2)Man
In short: as §1

[11] = biological target: Gal(a1-3)Gal(b1-3)GlcNAc(b1-6)GalNAc
In short: as §1

Gal(a1-3)Gal(b1-4)Glc = biological target: Gal(a1-3)Gal(b1-4)Glc
In short: as §1

Gal(b1-3)Gal = biological target: Gal(b1-3)Gal
In short: as §1

[12] = biological target: Gal(b1-3)GalNAc(b1-3)Gal(a1-4)Gal(b1-4)Glc
In short: as §1

[13] = biological target: Gal(b1-3)GlcNAc(b1-2)Man(a1-3)[Gal(b1-3)GlcNAc(b1-2)Man(a1-6)]Man(b1-4)GlcNAc(b1-4)GlcNAc
In short: as §1

[14] = biological target: Gal(b1-3)GlcNAc(b1-3)Gal(b1-3)GlcNAc
In short: as §1

[15] = biological target: Gal(b1-3)GlcNAc(b1-3)Gal(b1-4)GlcNAc(b1-2)[Gal(b1-3)GlcNAc(b1-3)Gal(b1-4)GlcNAc(b1-6)]Man(a1-6)[Gal(b1-3)GlcNAc(b1-3)Gal(b1-4)GlcNAc(b1-2)Man(a1-3)]Man(b1-4)GlcNAc(b1-4)[Fuc(a1-6)]GlcNAc
In short: as §1

[16] = biological target: Gal(b1-4)GlcNAc(b1-2)Man(a1-3)[Gal(b1-4)GlcNAc(b1-2)Man(a1-6)]Man(b1-4)GlcNAc(b1-4)GlcNAc
In short: as §1

[17] = biological target: Gal(b1-4)GlcNAc(b1-2)Man(a1-6)[Man(a1-3)]Man(b1-4)GlcNAc(b1-4)GlcNAc
In short: as §1

[18] = biological target: Gal(b1-4)GlcNAc(b1-2)[Gal(b1-4)GlcNAc(b1-6)]Man(a1-6)[Gal(b1-4)GlcNAc(b1-2)Man(a1-3)]Man(b1-4)GlcNAc(b1-4)GlcNAc
In short: as §1

[19] = biological target: Gal(b1-4)GlcNAc(b1-3)Gal(b1-4)GlcNAc(b1-2)[Gal(b1-4)GlcNAc(b1-3)Gal(b1-4)GlcNAc(b1-6)]Man(a1-6)[Gal(b1-4)GlcNAc(b1-3)Gal(b1-4)GlcNAc(b1-2)Man(a1-3)]Man(b1-4)GlcNAc(b1-4)GlcNAc
In short: as §1

[20] = biological target: Gal(b1-4)GlcNAc(b1-3)Gal(b1-4)GlcNAc(b1-3)Gal(b1-4)GlcNAc
In short: as §1

[21] = biological target: Gal(b1-4)GlcNAc(b1-3)Gal(b1-4)GlcNAc(b1-3)Gal(b1-4)GlcNAc(b1-2)Man(a1-3)[Gal(b1-4)GlcNAc(b1-3)Gal(b1-4)GlcNAc(b1-3)Gal(b1-4)GlcNAc(b1-2)Man(a1-6)]Man(b1-4)GlcNAc(b1-4)GlcNAc
In short: as §1

[22] = biological target: Gal(b1-4)GlcNAc(b1-3)Gal(b1-4)GlcNAc(b1-3)Gal(b1-4)GlcNAc(b1-3)Gal(b1-4)GlcNAc(b1-2)Man(a1-3)[Gal(b1-4)GlcNAc(b1-3)Gal(b1-4)GlcNAc(b1-3)Gal(b1-4)GlcNAc(b1-3)Gal(b1-4)GlcNAc(b1-2)Man(a1-6)]Man(b1-4)GlcNAc(b1-4)[Fuc(a1-6)]GlcNAc
In short: as §1

[23] = biological target: Gal(b1-4)GlcNAc(b1-3)Gal(b1-4)GlcNAc(b1-3)Gal(b1-4)GlcNAc(b1-3)Gal(b1-4)GlcNAc(b1-2)[Gal(b1-4)GlcNAc(b1-3)Gal(b1-4)GlcNAc(b1-3)Gal(b1-4)GlcNAc(b1-3)Gal(b1-4)GlcNAc(b1-6)]Man(a1-6)[Gal(b1-4)GlcNAc(b1-3)Gal(b1-4)GlcNAc(b1-3)Gal(b1-4)GlcNAc(b1-3)Gal(b1-4)GlcNAc(b1-2)Man(a1-3)]Man(b1-4)GlcNAc(b1-4)[Fuc(a1-6)]GlcNAc
In short: as §1

[24] = biological target: Gal(b1-4)GlcNAc(b1-3)Gal(b1-4)GlcNAc(b1-3)Gal(b1-4)GlcNAc(b1-3)Gal(b1-4)GlcNAc(b1-3)Gal(b1-4)GlcNAc(b1-3)Gal(b1-4)GlcNAc(b1-2)Man(a1-3)[Gal(b1-4)GlcNAc(b1-3)Gal(b1-4)GlcNAc(b1-3)Gal(b1-4)GlcNAc(b1-3)Gal(b1-4)GlcNAc(b1-3)Gal(b1-4)GlcNAc(b1-3)Gal(b1-4)GlcNAc(b1-2)Man(a1-6)]Man(b1-4)GlcNAc(b1-4)GlcNAc
In short: as §1

B1: MtEccB1 (Mycobacterium tuberculosis H37Rv), O69734 (protein)
chain: MGLRLTTKVQVSGWRFLLRRLEHAIVRRDTRMFDDPLQFYSRSIALGIVVAVLILAGAALLAYFKPQGKLGGTSLFTDRATNQLYVLLSGQLHPVYNLTSARLVLGNPANPATVKSSELSKLPMGQTVGIPGAPYATPVSAGSTSIWTLCDTVARADSTSPVVQTAVIAMPLEIDASIDPLQSHEAVLVSYQGETWIVTTKGRHAIDLTDRALTSSMGIPVTARPTPISEGMFNALPDMGPWQLPPIPAAGAPNSLGLPDDLVIGSVFQIHTDKGPQYYVVLPDGIAQVNATTAAALRATQAHGLVAPPAMVPSLVVRIAERVYPSPLPDEPLKIVSRPQDPALCWSWQRSAGDQSPQSTVLSGRHLPISPSAMNMGIKQIHGTATVYLDGGKFVALQSPDPRYTESMYYIDPQGVRYGVPNAETAKSLGLSSPQNAPWEIVRLLVDGPVLSKDAALLEHDTLPADPSPRKVPAGASGAP
glycan array binding signal (z-score) (Fuc(a1-2)Gal): -0.548
glycan array binding signal (z-score) [1]: -0.199
glycan array binding signal (z-score) [2]: -0.809
glycan array binding signal (z-score) [3]: 0.379
glycan array binding signal (z-score) [4]: -0.471
glycan array binding signal (z-score) [5]: -1.08
glycan array binding signal (z-score) [6]: -0.459
glycan array binding signal (z-score) [7]: 0.901
glycan array binding signal (z-score) [8]: -1.03
glycan array binding signal (z-score) [9]: -0.767
glycan array binding signal (z-score) (Fuc(a1-3)GlcNAc): -1.29
glycan array binding signal (z-score) [10]: -0.707
glycan array binding signal (z-score) [11]: -0.407
glycan array binding signal (z-score) (Gal(a1-3)Gal(b1-4)Glc): 0.359
glycan array binding signal (z-score) (Gal(b1-3)Gal): 0.485
glycan array binding signal (z-score) [12]: -0.784
glycan array binding signal (z-score) [13]: 2.58
glycan array binding signal (z-score) [14]: 0.213
glycan array binding signal (z-score) [15]: 1.6
glycan array binding signal (z-score) [16]: -1.33
glycan array binding signal (z-score) [17]: 2.86
glycan array binding signal (z-score) [18]: -0.552
glycan array binding signal (z-score) [19]: 2.86
glycan array binding signal (z-score) [20]: 2.06
glycan array binding signal (z-score) [21]: 0.867
glycan array binding signal (z-score) [22]: 1.01
glycan array binding signal (z-score) [23]: 1.93
glycan array binding signal (z-score) [24]: 2.86
